# What was measured:
# Assay in all cases: DAPPL (digital affinity profiling via proximity ligation, sequencing); 10 mM Tris-HCl pH 7.5, 50 mM NaCl, 1 mM DTT, 4% glycerol, room temperature, 30 min; GST-TFs on glutathione beads, 16-mer random dsDNA library, 0.1% formaldehyde crosslink after washing; high values mean tight binding
# FLI1 = molecular target: T1, FLI1 (Homo sapiens, UniProt Q01543 1-452); settings: protein: recombinant; tags: N-terminal GST; dsDNA, one strand shown
# T1 sequence: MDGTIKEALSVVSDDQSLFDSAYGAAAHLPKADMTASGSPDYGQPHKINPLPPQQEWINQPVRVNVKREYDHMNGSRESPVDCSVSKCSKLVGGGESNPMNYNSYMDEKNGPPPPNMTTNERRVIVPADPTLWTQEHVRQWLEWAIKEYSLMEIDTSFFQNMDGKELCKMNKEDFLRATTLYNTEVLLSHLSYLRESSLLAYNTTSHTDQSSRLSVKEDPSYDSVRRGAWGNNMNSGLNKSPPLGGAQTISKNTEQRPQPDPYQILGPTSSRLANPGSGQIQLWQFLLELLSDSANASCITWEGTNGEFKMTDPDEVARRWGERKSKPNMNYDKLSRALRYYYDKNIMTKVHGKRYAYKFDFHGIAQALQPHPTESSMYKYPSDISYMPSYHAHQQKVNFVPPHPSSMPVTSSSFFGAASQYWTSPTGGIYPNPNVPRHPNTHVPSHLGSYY
# Method in brief: (§1)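 GST fusions of human transcription factors were expressed in yeast and captured with glutathione beads. Once given DNA barcodes and pooled alongside a tag-only sample, they were incubated for 30 min at room temperature with 200 nmole of a random double-stranded 16-mer DNA library in Tris/NaCl/DTT/glycerol buffer, then washed, crosslinked (0.1% formaldehyde), proximity-ligated, PCR-amplified and sequenced on an Illumina NextSeq500. The binding signal of each hexamer is its read frequency for a factor divided by its frequency for the tag-only sample.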
# ELK1 = molecular target: T2, ELK1 (Homo sapiens, UniProt P19419 1-428); settings: protein: recombinant; tags: N-terminal GST; dsDNA, one strand shown
# T2 sequence: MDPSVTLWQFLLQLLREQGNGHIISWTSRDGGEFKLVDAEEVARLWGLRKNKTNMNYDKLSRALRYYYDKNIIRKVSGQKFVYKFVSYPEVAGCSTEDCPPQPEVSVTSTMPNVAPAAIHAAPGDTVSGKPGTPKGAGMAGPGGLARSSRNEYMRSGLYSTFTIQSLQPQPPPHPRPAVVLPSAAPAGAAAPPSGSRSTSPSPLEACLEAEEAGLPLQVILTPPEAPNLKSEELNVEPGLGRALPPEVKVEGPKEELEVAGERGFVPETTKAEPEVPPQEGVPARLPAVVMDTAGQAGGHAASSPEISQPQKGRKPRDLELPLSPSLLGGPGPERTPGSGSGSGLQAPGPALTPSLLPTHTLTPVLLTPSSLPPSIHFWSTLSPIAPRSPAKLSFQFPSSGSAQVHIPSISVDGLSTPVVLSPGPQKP
# Method in brief: as §1
# GABPA = molecular target: T3, GABPA (Homo sapiens, UniProt Q06546 1-454); settings: protein: recombinant; tags: N-terminal GST; dsDNA, one strand shown
# T3 sequence: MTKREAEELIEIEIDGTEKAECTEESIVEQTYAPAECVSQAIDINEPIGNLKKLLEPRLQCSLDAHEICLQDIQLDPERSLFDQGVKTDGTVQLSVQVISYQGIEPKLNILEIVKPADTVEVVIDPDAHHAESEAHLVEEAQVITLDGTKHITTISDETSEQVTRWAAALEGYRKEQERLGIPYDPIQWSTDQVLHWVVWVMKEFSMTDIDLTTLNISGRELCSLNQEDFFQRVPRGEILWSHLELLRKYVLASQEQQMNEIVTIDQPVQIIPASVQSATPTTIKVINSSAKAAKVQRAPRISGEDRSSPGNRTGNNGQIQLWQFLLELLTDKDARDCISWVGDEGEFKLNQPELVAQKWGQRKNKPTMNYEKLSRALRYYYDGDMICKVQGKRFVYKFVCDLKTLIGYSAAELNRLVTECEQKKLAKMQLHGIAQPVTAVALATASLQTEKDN
# Method in brief: as §1
# ERG = molecular target: T4, ERG (Homo sapiens, UniProt P11308 1-479); settings: protein: recombinant; tags: N-terminal GST; dsDNA, one strand shown
# T4 sequence: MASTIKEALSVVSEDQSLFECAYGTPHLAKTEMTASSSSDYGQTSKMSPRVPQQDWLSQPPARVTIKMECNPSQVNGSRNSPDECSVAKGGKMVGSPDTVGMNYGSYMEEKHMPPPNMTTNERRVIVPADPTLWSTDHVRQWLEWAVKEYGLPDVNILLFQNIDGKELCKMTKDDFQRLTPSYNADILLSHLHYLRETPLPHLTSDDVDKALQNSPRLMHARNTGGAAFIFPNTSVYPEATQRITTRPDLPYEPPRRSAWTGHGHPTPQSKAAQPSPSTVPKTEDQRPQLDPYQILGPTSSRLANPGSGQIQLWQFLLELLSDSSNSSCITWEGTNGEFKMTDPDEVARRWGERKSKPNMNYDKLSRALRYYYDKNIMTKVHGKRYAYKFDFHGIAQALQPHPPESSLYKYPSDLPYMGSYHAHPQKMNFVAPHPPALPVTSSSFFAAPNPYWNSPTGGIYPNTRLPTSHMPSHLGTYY
# Method in brief: as §1
# ELF1 = ELF1 (Homo sapiens, UniProt P32519 1-619); settings: protein: recombinant; tags: N-terminal GST; dsDNA, one strand shown
# Method in brief: as §1
# EHF = molecular target: T5, EHF (Homo sapiens, UniProt Q9NZC4 1-300); settings: protein: recombinant; tags: N-terminal GST; dsDNA, one strand shown
# T5 sequence: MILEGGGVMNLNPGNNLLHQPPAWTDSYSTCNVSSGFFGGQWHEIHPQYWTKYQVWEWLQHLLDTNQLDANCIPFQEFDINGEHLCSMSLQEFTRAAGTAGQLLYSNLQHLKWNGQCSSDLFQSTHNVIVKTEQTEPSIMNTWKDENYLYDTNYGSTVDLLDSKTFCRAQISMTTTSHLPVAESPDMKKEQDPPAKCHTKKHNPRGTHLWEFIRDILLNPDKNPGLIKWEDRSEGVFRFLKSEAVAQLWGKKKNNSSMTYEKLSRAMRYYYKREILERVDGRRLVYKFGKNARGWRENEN
# Method in brief: as §1
# SPI1 = SPI1 (Homo sapiens, UniProt P17947 1-270); settings: protein: recombinant; tags: N-terminal GST; dsDNA, one strand shown
# Method in brief: as §1
# SPIB = SPIB (Homo sapiens, UniProt Q01892 1-262); settings: protein: recombinant; tags: N-terminal GST; dsDNA, one strand shown
# Method in brief: as §1
# ELK3 = molecular target: T6, ELK3 (Homo sapiens, UniProt P41970 1-407); settings: protein: recombinant; tags: N-terminal GST; dsDNA, one strand shown
# T6 sequence: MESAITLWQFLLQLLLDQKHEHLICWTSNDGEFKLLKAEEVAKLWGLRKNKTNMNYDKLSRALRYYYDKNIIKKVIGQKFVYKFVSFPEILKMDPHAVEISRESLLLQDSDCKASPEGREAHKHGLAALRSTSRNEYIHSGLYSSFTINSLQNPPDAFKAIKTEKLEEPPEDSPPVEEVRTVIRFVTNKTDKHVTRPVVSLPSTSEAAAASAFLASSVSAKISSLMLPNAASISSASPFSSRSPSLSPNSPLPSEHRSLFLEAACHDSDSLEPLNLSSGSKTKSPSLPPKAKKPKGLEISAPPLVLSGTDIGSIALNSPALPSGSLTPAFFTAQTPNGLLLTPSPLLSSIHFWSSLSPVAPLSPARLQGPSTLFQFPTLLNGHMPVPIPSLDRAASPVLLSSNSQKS
# Method in brief: as §1
# FEV = molecular target: T7, FEV (Homo sapiens, UniProt Q99581 1-238); settings: protein: recombinant; tags: N-terminal GST; dsDNA, one strand shown
# T7 sequence: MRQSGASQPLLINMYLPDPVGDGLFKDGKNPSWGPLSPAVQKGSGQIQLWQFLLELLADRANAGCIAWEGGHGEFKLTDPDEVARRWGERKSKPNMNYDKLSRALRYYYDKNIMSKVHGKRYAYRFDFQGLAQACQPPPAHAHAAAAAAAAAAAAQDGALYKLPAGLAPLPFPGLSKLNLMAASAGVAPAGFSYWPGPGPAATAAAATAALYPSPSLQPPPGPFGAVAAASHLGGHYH
# Method in brief: as §1
# ETV5 = ETV5 (Homo sapiens, UniProt P41161 1-510); settings: protein: recombinant; tags: N-terminal GST; dsDNA, one strand shown
# Method in brief: as §1
# HSF1 = HSF1 (Homo sapiens, UniProt Q00613 1-529); settings: protein: recombinant; tags: N-terminal GST; chain copies: 3; dsDNA, one strand shown
# Method in brief: as §1
# SPIC = molecular target: T8, SPIC (Homo sapiens, UniProt Q8N5J4 1-248); settings: protein: recombinant; tags: N-terminal GST; dsDNA, one strand shown
# T8 sequence: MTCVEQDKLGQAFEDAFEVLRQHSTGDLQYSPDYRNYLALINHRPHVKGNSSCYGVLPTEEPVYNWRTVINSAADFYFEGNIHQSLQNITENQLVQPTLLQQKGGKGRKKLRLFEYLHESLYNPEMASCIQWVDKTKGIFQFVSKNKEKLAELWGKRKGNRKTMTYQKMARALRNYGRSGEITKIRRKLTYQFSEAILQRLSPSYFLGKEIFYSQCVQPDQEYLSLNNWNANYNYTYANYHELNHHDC
# Method in brief: as §1
# ELF4 = ELF4 (Homo sapiens, UniProt Q99607 1-663); settings: protein: recombinant; tags: N-terminal GST; dsDNA, one strand shown
# Method in brief: as §1
# ELK4 = molecular target: T9, ELK4 (Homo sapiens, UniProt P28324-2 1-405); settings: protein: recombinant; tags: N-terminal GST; dsDNA, one strand shown
# T9 sequence: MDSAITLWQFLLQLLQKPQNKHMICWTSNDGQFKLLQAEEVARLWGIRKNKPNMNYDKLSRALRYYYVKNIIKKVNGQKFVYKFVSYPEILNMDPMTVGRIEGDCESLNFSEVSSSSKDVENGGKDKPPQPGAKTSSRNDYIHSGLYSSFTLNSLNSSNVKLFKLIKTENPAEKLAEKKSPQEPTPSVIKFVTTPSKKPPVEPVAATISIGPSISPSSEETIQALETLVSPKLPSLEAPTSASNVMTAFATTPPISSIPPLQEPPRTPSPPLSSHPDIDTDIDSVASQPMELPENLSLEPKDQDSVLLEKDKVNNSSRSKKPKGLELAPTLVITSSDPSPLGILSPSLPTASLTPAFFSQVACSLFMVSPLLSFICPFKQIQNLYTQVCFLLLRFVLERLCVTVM
# Method in brief: as §1
# ETV2 = molecular target: T10, ETV2 (Homo sapiens, UniProt O00321 1-342); settings: protein: recombinant; tags: N-terminal GST; dsDNA, one strand shown
# T10 sequence: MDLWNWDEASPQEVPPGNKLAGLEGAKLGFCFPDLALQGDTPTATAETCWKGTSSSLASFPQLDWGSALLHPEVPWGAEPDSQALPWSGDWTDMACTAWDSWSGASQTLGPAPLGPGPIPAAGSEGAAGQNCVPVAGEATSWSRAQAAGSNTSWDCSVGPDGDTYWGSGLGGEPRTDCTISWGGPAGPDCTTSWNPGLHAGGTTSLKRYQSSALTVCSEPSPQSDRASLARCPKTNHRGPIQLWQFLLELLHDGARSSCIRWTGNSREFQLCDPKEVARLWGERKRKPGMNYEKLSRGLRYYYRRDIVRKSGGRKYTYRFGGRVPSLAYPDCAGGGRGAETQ
# Method in brief: as §1
# ELF3 = molecular target: T11, ELF3 (Homo sapiens, UniProt P78545 1-371); settings: protein: recombinant; tags: N-terminal GST; dsDNA, one strand shown
# T11 sequence: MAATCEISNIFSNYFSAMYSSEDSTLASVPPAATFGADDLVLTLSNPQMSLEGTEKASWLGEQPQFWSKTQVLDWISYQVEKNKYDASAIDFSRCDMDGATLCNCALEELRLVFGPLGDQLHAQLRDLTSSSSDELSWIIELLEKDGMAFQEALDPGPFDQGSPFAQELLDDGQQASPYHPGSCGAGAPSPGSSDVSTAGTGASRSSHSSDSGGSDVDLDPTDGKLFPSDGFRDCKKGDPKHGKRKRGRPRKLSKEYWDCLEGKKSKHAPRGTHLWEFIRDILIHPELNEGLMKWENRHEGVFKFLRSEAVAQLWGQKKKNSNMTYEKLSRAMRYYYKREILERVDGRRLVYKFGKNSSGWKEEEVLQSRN
# Method in brief: as §1
# CRX = CRX (Homo sapiens, UniProt O43186 1-299); settings: protein: recombinant; tags: N-terminal GST; dsDNA, one strand shown
# Method in brief: as §1
# ETV1 = ETV1 (Homo sapiens, UniProt P50549 1-477); settings: protein: recombinant; tags: N-terminal GST; dsDNA, one strand shown
# Method in brief: as §1
# ETV5, sequence (P41161 whole entry): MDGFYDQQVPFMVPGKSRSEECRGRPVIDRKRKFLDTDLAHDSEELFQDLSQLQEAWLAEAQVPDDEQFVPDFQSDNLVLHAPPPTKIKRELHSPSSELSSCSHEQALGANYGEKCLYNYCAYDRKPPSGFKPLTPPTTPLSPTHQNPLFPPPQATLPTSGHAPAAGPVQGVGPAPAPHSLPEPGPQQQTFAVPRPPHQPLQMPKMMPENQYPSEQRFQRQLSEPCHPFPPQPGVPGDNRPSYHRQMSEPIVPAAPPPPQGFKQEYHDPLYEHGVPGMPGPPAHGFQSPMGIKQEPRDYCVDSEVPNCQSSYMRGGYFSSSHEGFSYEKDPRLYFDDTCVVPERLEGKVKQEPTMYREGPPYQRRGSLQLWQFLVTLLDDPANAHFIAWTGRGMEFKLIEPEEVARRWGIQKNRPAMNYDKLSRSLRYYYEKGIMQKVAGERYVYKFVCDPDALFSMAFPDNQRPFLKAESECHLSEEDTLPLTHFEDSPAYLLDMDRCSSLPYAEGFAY
# CRX, sequence (O43186 whole entry): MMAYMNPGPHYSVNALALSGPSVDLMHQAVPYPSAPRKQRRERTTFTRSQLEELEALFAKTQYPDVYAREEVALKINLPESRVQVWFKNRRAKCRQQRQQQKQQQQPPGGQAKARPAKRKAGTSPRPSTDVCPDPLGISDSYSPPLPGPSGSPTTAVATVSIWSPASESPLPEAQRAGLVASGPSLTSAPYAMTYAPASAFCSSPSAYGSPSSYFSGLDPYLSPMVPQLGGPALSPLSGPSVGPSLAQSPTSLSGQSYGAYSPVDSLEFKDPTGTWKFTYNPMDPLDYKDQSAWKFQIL
# ELF4, sequence (Q99607 whole entry): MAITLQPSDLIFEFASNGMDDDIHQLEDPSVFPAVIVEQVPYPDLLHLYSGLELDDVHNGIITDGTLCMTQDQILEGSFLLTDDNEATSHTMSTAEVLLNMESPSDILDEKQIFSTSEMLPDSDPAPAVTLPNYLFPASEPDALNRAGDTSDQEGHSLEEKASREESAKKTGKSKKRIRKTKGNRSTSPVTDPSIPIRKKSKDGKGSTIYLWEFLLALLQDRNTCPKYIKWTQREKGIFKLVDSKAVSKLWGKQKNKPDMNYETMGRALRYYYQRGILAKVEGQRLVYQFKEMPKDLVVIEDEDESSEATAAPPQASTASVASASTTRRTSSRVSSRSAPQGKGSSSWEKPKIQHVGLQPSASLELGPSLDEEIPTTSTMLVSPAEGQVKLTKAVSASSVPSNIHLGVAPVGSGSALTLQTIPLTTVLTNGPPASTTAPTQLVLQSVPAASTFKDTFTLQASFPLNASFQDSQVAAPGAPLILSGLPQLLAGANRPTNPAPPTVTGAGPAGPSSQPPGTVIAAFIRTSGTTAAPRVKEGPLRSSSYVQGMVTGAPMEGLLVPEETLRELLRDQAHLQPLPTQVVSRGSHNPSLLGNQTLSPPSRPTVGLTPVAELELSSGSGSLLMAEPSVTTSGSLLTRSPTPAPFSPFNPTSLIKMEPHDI
# ETV1, sequence (P50549 whole entry): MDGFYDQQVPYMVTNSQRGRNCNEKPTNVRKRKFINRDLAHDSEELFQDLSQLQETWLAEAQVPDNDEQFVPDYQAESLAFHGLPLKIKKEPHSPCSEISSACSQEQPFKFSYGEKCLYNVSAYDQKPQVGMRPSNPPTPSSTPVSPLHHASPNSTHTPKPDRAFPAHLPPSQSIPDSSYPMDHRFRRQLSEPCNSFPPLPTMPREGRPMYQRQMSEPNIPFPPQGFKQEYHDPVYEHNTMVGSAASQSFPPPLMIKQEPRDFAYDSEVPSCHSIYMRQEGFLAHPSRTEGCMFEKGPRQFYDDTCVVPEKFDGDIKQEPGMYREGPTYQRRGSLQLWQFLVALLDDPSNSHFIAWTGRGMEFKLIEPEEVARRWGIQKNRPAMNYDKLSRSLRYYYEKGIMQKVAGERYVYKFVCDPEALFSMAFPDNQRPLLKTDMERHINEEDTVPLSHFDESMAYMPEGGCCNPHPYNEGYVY
# HSF1, sequence (Q00613 whole entry): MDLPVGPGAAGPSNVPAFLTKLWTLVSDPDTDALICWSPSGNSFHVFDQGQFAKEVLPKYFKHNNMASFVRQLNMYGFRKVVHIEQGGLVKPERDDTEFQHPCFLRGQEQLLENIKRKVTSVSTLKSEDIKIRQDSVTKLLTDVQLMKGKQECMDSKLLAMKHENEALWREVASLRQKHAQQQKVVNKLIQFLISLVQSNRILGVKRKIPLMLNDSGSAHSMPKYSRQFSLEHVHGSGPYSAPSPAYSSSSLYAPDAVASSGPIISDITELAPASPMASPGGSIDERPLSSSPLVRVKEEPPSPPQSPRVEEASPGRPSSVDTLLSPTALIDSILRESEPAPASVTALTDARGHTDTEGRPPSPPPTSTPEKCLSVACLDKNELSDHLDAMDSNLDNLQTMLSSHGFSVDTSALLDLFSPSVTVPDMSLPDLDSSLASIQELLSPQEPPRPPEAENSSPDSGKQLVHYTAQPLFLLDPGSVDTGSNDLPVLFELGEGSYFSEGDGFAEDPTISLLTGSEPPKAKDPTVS
# ELF1, sequence (P32519 whole entry): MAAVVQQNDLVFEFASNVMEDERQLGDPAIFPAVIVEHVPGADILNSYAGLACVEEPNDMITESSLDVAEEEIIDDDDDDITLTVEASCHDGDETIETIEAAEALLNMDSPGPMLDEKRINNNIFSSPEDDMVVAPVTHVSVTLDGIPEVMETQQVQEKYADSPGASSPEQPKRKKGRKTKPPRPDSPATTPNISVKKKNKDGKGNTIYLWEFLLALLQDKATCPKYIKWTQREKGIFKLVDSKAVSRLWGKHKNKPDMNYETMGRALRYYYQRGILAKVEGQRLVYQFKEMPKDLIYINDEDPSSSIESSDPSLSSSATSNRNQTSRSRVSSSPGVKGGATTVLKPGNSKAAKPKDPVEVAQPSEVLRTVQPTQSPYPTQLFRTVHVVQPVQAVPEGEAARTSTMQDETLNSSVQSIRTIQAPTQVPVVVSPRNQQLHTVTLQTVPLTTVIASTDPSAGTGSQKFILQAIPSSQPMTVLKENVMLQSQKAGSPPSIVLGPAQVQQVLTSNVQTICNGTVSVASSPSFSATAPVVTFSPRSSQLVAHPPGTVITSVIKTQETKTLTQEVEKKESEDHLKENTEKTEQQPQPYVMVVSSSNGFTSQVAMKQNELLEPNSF
# SPIB, sequence (Q01892 whole entry): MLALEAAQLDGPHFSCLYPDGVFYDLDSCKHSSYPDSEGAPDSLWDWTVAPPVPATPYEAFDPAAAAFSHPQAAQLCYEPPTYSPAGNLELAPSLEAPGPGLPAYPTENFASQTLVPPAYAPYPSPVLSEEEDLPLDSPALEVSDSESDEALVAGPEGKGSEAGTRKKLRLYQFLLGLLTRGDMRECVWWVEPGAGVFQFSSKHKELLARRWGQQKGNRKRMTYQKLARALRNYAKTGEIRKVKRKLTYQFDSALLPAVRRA
sequence,measurement,setting,value
ACTAGC,binding signal,FLI1,"1.23 fold enrichment (6-mer frequency, TF over GST control)"
same,binding signal,ELK1,"1.18 fold enrichment (6-mer frequency, TF over GST control)"
same,binding signal,GABPA,"1.26 fold enrichment (6-mer frequency, TF over GST control)"
same,binding signal,ERG,"1.21 fold enrichment (6-mer frequency, TF over GST control)"
same,binding signal,ELF1,"1.15 fold enrichment (6-mer frequency, TF over GST control)"
same,binding signal,EHF,"1.11 fold enrichment (6-mer frequency, TF over GST control)"
same,binding signal,SPI1,"1.28 fold enrichment (6-mer frequency, TF over GST control)"
same,binding signal,SPIB,"1.22 fold enrichment (6-mer frequency, TF over GST control)"
same,binding signal,ELK3,"1.1 fold enrichment (6-mer frequency, TF over GST control)"
same,binding signal,FEV,"1.11 fold enrichment (6-mer frequency, TF over GST control)"
same,binding signal,ETV5,"1.2 fold enrichment (6-mer frequency, TF over GST control)"
same,binding signal,HSF1,"1.32 fold enrichment (6-mer frequency, TF over GST control)"
same,binding signal,SPIC,"1.17 fold enrichment (6-mer frequency, TF over GST control)"
same,binding signal,ELF4,"1.17 fold enrichment (6-mer frequency, TF over GST control)"
same,binding signal,ELK4,"1.24 fold enrichment (6-mer frequency, TF over GST control)"
same,binding signal,ETV2,"1.3 fold enrichment (6-mer frequency, TF over GST control)"
same,binding signal,ELF3,"1.01 fold enrichment (6-mer frequency, TF over GST control)"
same,binding signal,CRX,"1.11 fold enrichment (6-mer frequency, TF over GST control)"
same,binding signal,ETV1,"1.19 fold enrichment (6-mer frequency, TF over GST control)"
